# Assay outcomes as filed in PubChem.
# Hits are enriched below; roughly 3.8% of the tested compounds scored in any of these assays.
# 697 NFkB inh = inhibitors of the PMA/ionomycin-induced NF-kB reporter in 697 B cells; 697 B-cell NF-kB luciferase reporter, 16 h; inhibition, % at 4 µM; 330,000 compounds, 0.33% hits; in the data active = inhibition above about 35%
# Mdm2 MdmX PPI = human Mdm2/MdmX binding inhibition. O15151+Q00987. SaOS-2 split-luciferase Mdm2/MdmX complementation, luminescence. inhibition, % at 8 µM. 330,000 compounds, 3% hits. AID 485346;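 active = inhibition of at least 50% at 8 µM in the primary screen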
# Bfl-1 A1 inh = inhibitors of the anti-apoptotic protein A1, read as caspase activation | caspase activation, % (concentration not given with the values) | 330,000 compounds, 0.066% hits | MEF A1-2A-BIM cells, Caspase-Glo 3/7 luminescence, 3 h; percent of clofoctol response, vehicle zero;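 active = over half of replicate activation scores above 10%, or exactly half above 10 with the replicate mean above 10; inconclusive = replicate mean below 10 yet half the replicates above 10; inactive = over half of replicates below 10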
# Beta apoptosis = blocks beta cell apoptosis; INS-1E cytokine-induced death, ATP luminescence, 48 h; percent of positive-control rescue, neutral wells zero; protection from apoptosis, % (test concentration not listed); 300,000 compounds, 0.8% hits; AID 435005;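 active = Every replicate reaches about 75%, or at least half do and their mean reaches it too, limit read from the data; inconclusive = At least half of replicates reach the limit but their mean does not; inactive = Under half of replicates reach the limit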;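 also: 0% = cytokine-treated negative control wells and 100% = positive control rescue; higher means more ATP so stronger rescue from cytokine killing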
# NTR1 agonist = agonists of human neurotensin receptor NTR1; NTR1-U2OS beta-arrestin-GFP spot imaging, agonist mode; activation, % at 20 µM; 330,000 compounds, 0.17% hits;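 active = activation at or above 40% of the spot to cytoplasm intensity ratio, with at least 20 cells analyzed; inconclusive = wells under 20 cells, flagged as cytotoxic or low count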;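 also: 0% = DMSO without peptide and 100% = 100 nM NTR1 peptide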
# Target sequence (P30989 whole entry, looked up): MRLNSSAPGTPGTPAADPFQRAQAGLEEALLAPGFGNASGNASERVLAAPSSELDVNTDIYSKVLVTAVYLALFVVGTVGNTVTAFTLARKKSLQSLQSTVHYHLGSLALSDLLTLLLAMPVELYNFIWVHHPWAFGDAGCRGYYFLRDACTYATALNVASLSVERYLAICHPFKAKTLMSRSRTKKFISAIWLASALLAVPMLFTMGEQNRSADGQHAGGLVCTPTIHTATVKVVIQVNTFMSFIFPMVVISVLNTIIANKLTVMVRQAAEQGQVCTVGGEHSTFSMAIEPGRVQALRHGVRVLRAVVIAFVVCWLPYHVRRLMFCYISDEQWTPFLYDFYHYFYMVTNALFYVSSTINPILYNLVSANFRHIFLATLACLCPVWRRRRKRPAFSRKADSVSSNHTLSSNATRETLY
# Jurkat NFkB inh = lowers PMA/ionomycin-induced NF-kB signal in Jurkat cells; 330,000 compounds, 0.53% hits; AID 435003; PMA/ionomycin-induced NF-kB luciferase reporter, luminescence; inhibition, % at 4 µM; in the data active = inhibition above about 50%
# Mdm2-MdmX conf = confirmation of human Mdm2/MdmX interaction inhibitors. AID 489028. Mdm2-MdmX binding, luminescent assay. inhibition, % at 8 µM. shares compounds with Mdm2 MdmX PPI. 10,000 compounds, 55% hits; in the data active = inhibition above about 40%
# FLuc counter = counter-screen for Mdm2/MdmX inhibitors: full-length luciferase; shares compounds with Mdm2 MdmX PPI; SaOS-2 full-length luciferase counterscreen, luminescence; inhibition, % at 8 µM; 6,200 compounds, 77% hits;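 active = mean inhibition at 8 µM reaching about 37%, which flags the compound as non-specific, limit read from the data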;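 also: p53-null SaOS-2 cells with luciferase driven by a doxycycline-inducible promoter; compound on cells about two nights before reading with doxycycline added after day one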
# Numbers without * were called inactive; ? = inconclusive; . = no result given.
SMILES,697 NFkB inh,Mdm2 MdmX PPI,Bfl-1 A1 inh,Beta apoptosis,NTR1 agonist,Jurkat NFkB inh,Mdm2-MdmX conf,FLuc counter
CCN1C(=NCCc2ccc(Br)cc2)N[C@@H](c2ccccc2)[C@H](C(=O)OC)[C@H]1C,-4,52*,2,1,6,0,14,.
O=C1Nc2cc(C(=O)NCCCN3CCCC3)ccc2S/C1=C/c1ccccc1F,-31,58*,-1,.,4,-12,14,.
O=C1N=C(N2C=CC(=C3C=CNC=C3)C=C2)/C(=C/N=NC(=O)c2ccccc2)S1,15,20,0,2,0,11,.,.
Clc1ccc(-c2ccc(/C=N/Nc3nncc(-c4ccccc4)n3)o2)cc1,-4,50*,0,-1,-1,-5,27,.
Cc1cc(C)c(C(=O)/C=C/c2cccc3ccccc23)c(=O)[nH]1,-5,88*,1,-4,4,8,94*,58*
Cc1ccc(NC(=O)c2nc[nH]c2C(=O)NCCCCCCNC(=O)c2[nH]cnc2C(=O)Nc2ccc(C)cc2)cc1,6,70*,-1,22,7,9,11,.
Cc1cc(C(=O)NNC(=O)c2sccc2C)c(C)o1,-5,0,0,0,-1,-26,.,.
COc1cc(-c2cc3nc4ccccc4n3c(N)c2C#N)cc(OC)c1OC,28,77*,0,3,6,13,64*,93*
CCN(CC)CCNC(=O)c1ccc(NC(=O)c2ccccc2-c2ccc(C(F)(F)F)cc2)cc1,0,29,0,5,0,10,.,.
Cc1cc(C)c2sc(N(CCCN(C)C)C(=O)c3ccc(S(=O)(=O)N4CCCc5ccccc54)cc3)nc2c1,-10,99*,0,.,23,19,57*,73*
O=C1C(C2=NC(C(=O)O)C3C(=O)N(c4ccccc4)C(=O)C23)=C(O)c2ccccc21 (centres undefined),-1,7,1,-4,1,-16,.,.
Cc1ccc(OCCCC(=O)Nc2cc(S(=O)(=O)N3CCOCC3)ccc2N2CCOCC2)cc1,-8,-20,.,.,1,6,.,.
COc1ccc(OC)c(C2CC(=O)c3c([nH]c(C(=O)OCC4CCCO4)c3C)C2)c1 (centres undefined),8,31,0,14,0,0,.,.
CC(=O)Nc1ccc(-c2cc(-c3ccc(NC(C)=O)cc3)nc(-c3ccc(NC(C)=O)cc3)n2)cc1,-22,-5,0,-3,-1,-16,.,.
Oc1ccc(N=Nc2ccccc2C(F)(F)F)c2cccnc12,-10,83*,-1,90*,6,37,86*,23
Cc1ccccc1CN(C)C(=O)c1ccc2ccccc2n1,6,-4,0,-5,0,9,.,.
Cc1cnc(NC(=O)/C=C/c2ccc(Br)o2)s1,-62,75*,-1,28,3,-66,0,.
COc1ccc(OC)c(C(=O)/C=C/c2ccccc2C(F)(F)F)c1,-20,89*,1,-6,4,-2,65*,21
Cc1cc(C)c(C#N)c(SCC(=O)c2ccc(Cl)cc2Cl)n1,33,74*,0,10,39,6,73*,70*
CCn1c(=O)c(C(=O)NNC(=O)c2ccccc2)c(O)c2ccccc21,3,50,0,8,-1,3,43*,54*
COc1cc2c(cc1NC(=S)NC(=O)/C=C/c1ccco1)oc1ccccc12,-1,50*,0,-1,3,12,8,.
COc1cc(NC(=O)c2c(OC)cccc2OC)ccc1NC(=O)c1cc2ccccc2o1,-57,-18,0,2,0,-63,.,.
COc1ccc(NC(=O)CN2CCN(c3ccccn3)CC2)cc1Cl,1,-1,1,.,1,-17,.,.
CC1=NOC(=O)/C1=C\c1ccc(-c2cccc(Cl)c2)o1,21,96*,?,-13,30,21,15,.
O=C(Oc1c(-c2ccccc2)c(=O)n2c3c(cccc13)CC2)c1ccccc1,29,48,0,3,22,5,.,.
SMILES,697 NFkB inh,Mdm2 MdmX PPI,Bfl-1 A1 inh,Beta apoptosis,NTR1 agonist,Jurkat NFkB inh,Mdm2-MdmX conf,FLuc counter
COc1ccc2cc3c(N)nn(C(=O)c4ccccc4Cl)c3nc2c1,17,93*,1,-30,6,34,93*,51*
CCn1cc([N+](=O)[O-])c(C(=O)N2N=C(c3ccccc3)CC2c2ccc([N+](=O)[O-])cc2)n1 (centres undefined),-19,-25,1,-5,1,-12,.,.
Cc1cccc(S(=O)Cc2ccc(C(=O)NC3CCN(Cc4ccccc4)CC3)o2)c1 (centres undefined),9,11,0,4,-1,-7,.,.
Cc1oc(-c2cccc(Cl)c2)nc1CN1CCC(C(=O)NCCCN2CC(C)CC(C)C2)CC1 (centres undefined),0,100*,1,9,0,44,98*,53*
O=C(Nc1c(F)cccc1F)C1CCN(C(=O)c2cccs2)CC1,1,22,1,1,0,-10,.,.
CCNc1nc(NCC)n2c(SC(C(=O)Nc3cc(Cl)cc(Cl)c3)c3ccccc3)nnc2n1 (centres undefined),-28,95*,1,3,13,5,-3,.
COc1ccc(/C=N/Nc2cc(C)nc3ccc(Br)cc23)cc1,-7,98*,-1,100*,1,31,25,.
CC1CCc2c(sc(NC(=O)CCc3nc4ccccc4c(=O)[nH]3)c2C#N)C1 (centres undefined),9,72*,1,11,7,6,71*,60*
N#Cc1c([N+](=O)[O-])cc([N+](=O)[O-])cc1S(=O)(=O)Cc1ccccc1,-21,98*,-1,113*,-2,4,96*,0
O=C(Nc1ccc(N2CCOCC2)c(S(=O)(=O)Nc2ccccc2Cl)c1)c1ccccc1,-8,54*,0,17,4,7,14,.
COc1ccc(-c2ocnc2C(=O)N2CCN(C(=O)C(c3ccccc3)c3ccccc3)CC2)cc1,-6,-23,0,-2,1,-21,.,.
O=C(NCCc1ccc(Cl)cc1)C1CCCO1 (centres undefined),5,6,3,-1,-2,-8,.,.
O=C(CCl)N1c2ccccc2SCC1c1ccccc1 (centres undefined),-3,99*,1,-11,2,14,54*,19
CN(CC(=O)Nc1ccc(F)cc1)C(=O)COC(=O)/C=C/c1ccc(OC(F)F)cc1,11,5,0,-12,1,-5,.,.
C(=C\c1ccccc1)/C=N/Nc1nc(N2CCCCC2)nc(N2CCCCC2)n1,3,57*,0,-8,0,1,16,.
CCc1cccc(N(C)C(N)=Nc2cccc3ccccc23)c1,23,53*,0,-9,0,3,35,.
